Screen size: about 1,100 compounds; about 540 (49%) were called active. Roughly 5% stayed inconclusive and do not appear here. The set was probably picked from earlier hits. These entries were drawn from the full list. Values without a mark were called inactive. Cut-off read from the data, not from the text of the source: active = inhibition above about 54%; inconclusive = no clear call, values can overlap the other calls; inactive = below that.
Test: prion 5' UTR mRNA inhibition, cherry-pick retest (AID 504592)
Settings: cell-based prion protein 5' UTR reporter, plate reader; at 2.5 µM; hits give high values
With `C=CCn1c(C)cc(C2=NNC(=NCC)SC2)c1C` the inhibition was 95.3% (active).
For `CCOc1cc(NS(=O)(=O)c2ccc(OC)cc2)c(OCC)cc1NC(C)=O`, the inhibition was -19.5%.
In the case of `CN(c1ccc2nc3ccccc3c(=O)n2n1)C1CCCCC1`, the inhibition is reported as 86.2% (active).
With `Cc1ccc(-c2cn3cc(C)ccc3n2)cc1` the inhibition was 89.9% (active).
With `COc1cc(SC)ccc1C(=O)Nc1nc(C)cs1` the inhibition was 79% (active).
`COc1ccc(OC)c(Cc2cnc3nc(N)nc(N)c3c2C)c1` showed an inhibition of -3.64%.
For `COC1C(O)C(C)OC(OC2CCC3(C=O)C(CCC4C3CCC3(C)C(C5=CC(=O)OC5)CCC43O)C2)C1O` (stereo unspecified), the inhibition was 91.9% (active).
With `Cc1ccc2nc(-c3ccc(Br)cc3)cn2c1` the inhibition was 40%.
For `O=C1/C(=C\c2ccc([N+](=O)[O-])cc2)CS(=O)(=O)C/C1=C/c1ccc([N+](=O)[O-])cc1`, the inhibition was 85.3% (active).
`CC(C)(C)C1CCc2c(sc3nc(SCC(N)=O)nc(N)c23)C1` (stereo unspecified) gave an inhibition of -25.3%.
In the case of `COc1ccccc1N1CCN(C(=O)c2cc(=O)c3cc(C)cc(C)c3o2)CC1`, the inhibition is reported as 91.6% (active).
In the case of `Clc1ccc2nc(-c3ccccc3)nc(C(Cl)Cl)c2c1`, the inhibition is reported as 89.1% (active).
For `CCn1c(=O)c(=O)[nH]c2c(=O)oc3ccc(S(=O)(=O)Nc4ccc(OC)cc4)cc3c21`, the inhibition was -6.15%.
In the case of `O=C1[C@@H](c2ccccc2)[C@@H](c2ccccc2)N1c1cccnc1`, the inhibition is reported as -4.06%.
For `O=C(C1=C[C@H](c2coc3ccccc3c2=O)C[C@H](OCc2ccc(CO)cc2)O1)N1CCN(Cc2ccccc2)CC1`, the inhibition was -63.6%.
For `COC(=O)Cc1[nH]n(-c2nc3ccccc3s2)c(=O)c1C(C)=Nc1ccc(OC)cc1`, the inhibition was 80.6% (active).
With `CCC(C)Cn1c(O)cc2nn(-c3nc4ccccc4s3)c(=O)c-2c1C` (stereo unspecified) the inhibition was 89.8% (active).
In the case of `CSc1nc(-c2ccccc2)nc(C(Cl)Cl)n1`, the inhibition is reported as 89.8% (active).
For `O=C(CN1C(=O)c2ccccc2S1(=O)=O)N1CCc2ccccc21`, the inhibition was 80% (active).
`Nc1ccc(OCC(O)C[n+]2ccc(CCS(=O)(=O)[O-])cc2)cc1` (stereo unspecified) gave an inhibition of -71.6%.
Work on `COc1cc(OC)cc(C(=O)N[C@H](C(=O)Nc2nc3ccccc3[nH]2)C(C)C)c1` yielded an inhibition of 44.9%.
Work on `CCCCNS(=O)(=O)CCNCc1ccccc1OC` yielded an inhibition of -14.3%.
With `CCCOC(=O)c1[nH]c2c(c1C)C(=O)CC(c1cccs1)C2` (stereo unspecified) the inhibition was 88.2% (active).
For `CCC(C)(O)C(=O)OC1C(=O)OC2CC3C(C)=CC(=O)C(O)C3(C)C3C4(O)OCC23C1C(C)C4O` (stereo unspecified), the inhibition was 83% (active).
`CC1Cc2ccccc2N1C(=O)c1cc2sccc2n1Cc1ccccc1` (stereo unspecified) showed an inhibition of -33.3%.
With `CC(=O)c1ccc(Oc2cc(C)nc(-n3nc(C)cc3C)n2)cc1` the inhibition was 83.7% (active).
For `CC(=O)OC1C2(CC3N4C(=O)C5(CO)SSC4(CC31O)C(=O)N5C)OC(C)C(C)(C)C2=O` (stereo unspecified), the inhibition was 98.2% (active).
With `CC12CCC3C(CCC4CC(=O)CCC43C)C1CC(=NO)C2=O` (stereo unspecified) the inhibition was 0.372%.
With `O=C(CSc1ncnc2sccc12)N1CCN(C(=O)c2cccs2)CC1` the inhibition was 9.5%.
With `COc1ccc(C2=Nn3c(nnc3-c3ccccc3OC)SC2)cc1OC1CCCC1` the inhibition was 79.2% (active).
With `Oc1ccc(N2CCN(C(=S)NCc3ccccc3)CC2)cc1` the inhibition was -21.4%.
In the case of `O=C(NNC(=O)c1ccccc1O)c1ccccc1O`, the inhibition is reported as 62.2% (active).
With `O=c1oc2ccccc2cc1-c1cn(-c2ccccc2)c(=S)[nH]1` the inhibition was 86.9% (active).
With `Cc1ccc(/C=N/NC(=O)COc2ccccc2-c2ccccc2)cc1` the inhibition was 87.8% (active).
With `Cc1cc(NC(=O)/C=C/C(=O)N(CC(=O)NC2CCCC2)c2ccc(F)cc2)no1` the inhibition was 15.5%.
With `Cc1ccc(S(=O)(=O)Nc2nc3ccccc3s2)cc1[N+](=O)[O-]` the inhibition was 79.1% (active).
With `COc1ccc(C(=O)/C=C/Nc2ccccn2)cc1` the inhibition was 73.9% (active).
In the case of `C=CCOc1ccc(/C=C2\SC(=S)N(CCC(=O)O)C2=O)cc1`, the inhibition is reported as 61.2% (active).
Compound `Cc1cc(Nc2ccccc2)n(C(=O)c2ccc(N)cc2)n1` has an inhibition of 12%.
In the case of `NC(=O)c1ccc(NC(=O)COC(=O)c2ccc([N+](=O)[O-])cc2)cc1`, the inhibition is reported as 91.9% (active).
In the case of `CC(C)(C)c1ccc(Oc2ccc(N)cc2)cc1`, the inhibition is reported as 85.6% (active).
For `Cc1ccc(-c2cccc([C@H]3[C@@H]4C=CC[C@@H](C)[C@@H]4C(=O)N3Cc3ccccc3)c2)cc1`, the inhibition was -13.7%.
`O=C(Nc1ccc2c(c1)OCCO2)C1CCCC1` gave an inhibition of 33.2%.
With `CN(CCO)c1ccc(/C=N/Nc2nncc3ccccc23)cc1` the inhibition was 72.6% (active).
For `Cc1ccc(CCC(=O)Nc2ncc(Cc3cc(Cl)ccc3Cl)s2)o1`, the inhibition was 89.3% (active).
With `COc1cccc2c1C(=O)c1c(O)c3c(c(O)c1C2=O)CC(O)(C(C)=NNC(=O)c1ccc(Cl)c(Cl)c1)CC3OC1CC(N)C(O)C(C)O1` (stereo unspecified) the inhibition was 82.4% (active).
`COc1cc([N+](=O)[O-])ccc1NC(=S)N1CCN(c2ccccn2)CC1` showed an inhibition of -10.7%.
`C/C(=N\NC(=O)c1cc2c(s1)CCC(C)C2)c1cccnc1` (stereo unspecified) showed an inhibition of -16.9%.
`OCC1(Cc2ccccc2)CCN(Cc2cc3ccccc3o2)CC1` gave an inhibition of -6.23%.
In the case of `COc1ccc(C(=O)Nc2ccccc2C(=O)N/N=C/c2ccc(O)c(OC)c2)cc1`, the inhibition is reported as 71.2% (active).
With `CN(NC(=O)c1ccccc1F)c1nc(C(F)(F)F)nc2ccccc12` the inhibition was 86.4% (active).

Source: PubChem BioAssay AID504592 (Broad Institute, 2011)
